In all, about 39,000 compounds went through this assay and about 3,300 (8.5%) were called active. Many of the other results were omitted from the sample, so actives are more common in it than they were.
tested on: HepG2; test: cytotoxicity call (relative viability < 0.9); conditions: 10 µM

SMILES	cytotoxicity call
CC(C)NC(=O)Nc1cccc2c1O[C@H](CN(C)Cc1ccc(-c3ccccc3)cc1)[C@H](C)CN([C@H](C)CO)C2=O	inactive
Cc1noc(C)c1S(=O)(=O)N(C)C[C@H]1OCCCC[C@@H](C)Oc2ccc(NC(=O)Nc3ccccc3)cc2C(=O)N([C@@H](C)CO)C[C@@H]1C	active
Cc1ccc(S(=O)(=O)Nc2ccc3c(c2)C(=O)N([C@H](C)CO)C[C@H](C)[C@@H](CN(C)Cc2ccc4c(c2)OCO4)OCCCC[C@@H](C)O3)cc1	inactive
C[C@H]1CN([C@@H](C)CO)C(=O)c2cccc(NC(=O)Nc3ccc(F)cc3)c2O[C@@H]1CN(C)C(=O)Nc1ccc(C(F)(F)F)cc1	inactive
C[C@H](CO)N1C[C@H](C)[C@@H](CN(C)S(=O)(=O)c2ccc(F)cc2)Oc2ccc(NC(=O)CCCN(C)C)cc2CC1=O	inactive
COc1ccc(-c2coc3cc(OC)ccc3c2=O)c(O)c1	inactive
C[C@H]1CN([C@@H](C)CO)C(=O)Cc2cc(NC(=O)Cn3cnnn3)ccc2O[C@H]1CN(C)CC1CC1	inactive
O=C(C[C@@H]1CC=CCCC(=O)OC[C@@H](Cc2c[nH]c3ccccc23)NC1=O)N[C@@H](CO)Cc1ccccc1	inactive
O=C(C[C@@H]1C[C@H]2c3cc(NC(=O)Cc4ccncc4)ccc3O[C@H]2[C@@H](CO)O1)NCc1cccc(F)c1	inactive
C[C@@H]1CN([C@H](C)CO)C(=O)c2cc(NC(=O)Nc3ccc4c(c3)OCO4)ccc2O[C@@H](C)CCCCO[C@H]1CN(C)S(=O)(=O)c1ccc(Cl)cc1	active
C[C@@H]1CCCCO[C@H](CN(C)C(=O)CCC(F)(F)F)[C@@H](C)CN([C@H](C)CO)C(=O)c2cc(NC(=O)NC3CCCCC3)ccc2O1	inactive
C[C@@H]1CCCCO[C@@H](CN(C)Cc2ccccc2)[C@H](C)CN([C@H](C)CO)C(=O)c2cc(NC(=O)Nc3cccc4ccccc34)ccc2O1	inactive
C[C@@H]1CN([C@@H](C)CO)C(=O)c2cc(C#Cc3ccccc3)cnc2O[C@H]1CN(C)S(=O)(=O)c1ccccc1F	active
C[C@@H]1CN([C@@H](C)CO)C(=O)c2cc(Br)cnc2O[C@@H]1CN(C)C(=O)CN1CCOCC1	inactive
C[C@H](CO)N1C[C@H](C)[C@@H](CN(C)S(=O)(=O)c2ccc(Cl)cc2)OCc2ccccc2-c2c(n(C)c3ccccc23)C1=O	inactive
COC(=O)[C@@H]1C(=O)NC[C@H]1c1ccccc1	inactive
C[C@@H]1CN([C@@H](C)CO)S(=O)(=O)c2ccc(-c3cccc(C#N)c3)cc2O[C@@H]1CN(C)C(=O)c1cccnc1	inactive
C[C@@H]1CCCCO[C@H](CN(C)C(=O)Nc2ccc(C(F)(F)F)cc2)[C@@H](C)CN([C@H](C)CO)C(=O)c2cc(NC(=O)Nc3ccccc3)ccc2O1	inactive
COc1cccc(C(=O)Nc2ccc3c(c2)C(=O)N(C)[C@H]2CC[C@H](CC(=O)NCC4CC4)O[C@@H]2CO3)c1	inactive
Cl.N=C(N)n1cccn1	inactive
C[C@@H]1CCCCO[C@@H](CN(C)S(C)(=O)=O)[C@@H](C)CN([C@@H](C)CO)C(=O)c2cc(NS(=O)(=O)c3ccc(F)cc3)ccc2O1	inactive
C[C@@H]1CN([C@H](C)CO)C(=O)c2cc(C#Cc3ccccn3)cnc2O[C@H]1CN(C)C(=O)CCN1CCCCC1	inactive
C[C@@H]1CN([C@H](C)CO)C(=O)Cc2cc(NC(=O)C3CCCCC3)ccc2O[C@@H]1CN(C)Cc1ccc(Oc2ccccc2)cc1	inactive
NC(=O)NCC#Cc1ccc2c(c1)[C@]1(C(=O)N2)[C@H](C(=O)N2CCN(c3ncccn3)CC2)[C@H]2C(=O)O[C@H](c3ccccc3)[C@H](c3ccccc3)N2[C@@H]1c1ccccc1OCCO	inactive

SMILES	cytotoxicity call
C[C@H]1CN([C@@H](C)CO)C(=O)Cc2cc(NC(=O)C3CC3)ccc2O[C@@H]1CN(C)S(=O)(=O)c1ccccc1	inactive
O=C(C[C@@H]1CC[C@@H]2[C@H](COC[C@H](O)CN2C(=O)c2ccncc2)O1)NC1CCC1	inactive
Cc1ccc(S(=O)(=O)N(C)C[C@@H]2Oc3ncc(C#CCN(C)C)cc3C(=O)N([C@H](C)CO)C[C@@H]2C)cc1	inactive
C[C@@H]1CCCCO[C@H](CN(C)S(C)(=O)=O)[C@@H](C)CN([C@H](C)CO)C(=O)c2cc(NC(=O)c3ccncc3)ccc2O1	inactive
C[C@@H]1CN([C@@H](C)CO)C(=O)c2cccc(NC(=O)CCCCCC(=O)Nc3ccccc3N)c2O[C@@H]1CN(C)Cc1ccc(-c2ccccc2)cc1	inactive
C[C@H]1CCCCO[C@H](CN(C)S(=O)(=O)c2cn(C)cn2)[C@@H](C)CN([C@@H](C)CO)C(=O)c2cc(NC(=O)CCCN(C)C)ccc2O1	inactive
Cc1noc(C)c1S(=O)(=O)Nc1ccc2c(c1)CC(=O)N([C@H](C)CO)C[C@@H](C)[C@H](CN(C)S(=O)(=O)c1ccccc1)O2	inactive
CO[C@H](CN(C)S(=O)(=O)c1ccc(Cl)cc1)[C@@H](C)CN([C@@H](C)CO)S(=O)(=O)c1cccc(Cl)c1	inactive
CSCCC(NC(=O)C(Cc1c[nH]c2ccccc12)NC(=O)CCNC(=O)OC(C)(C)C)C(=O)NC(CC(=O)O)C(=O)NC(Cc1ccccc1)C(N)=O (stereo not given)	inactive
C[C@@H]1CN([C@H](C)CO)C(=O)c2cc(NS(=O)(=O)c3ccc(Cl)cc3)ccc2O[C@@H](C)CCCCO[C@@H]1CN(C)C(=O)C1CCCCC1	active
COc1cc(C)nc(SCC(N)=O)n1	inactive
COc1ccc(S(=O)(=O)N(C)C[C@@H]2Oc3ccc(NC(=O)Nc4cc(Cl)cc(Cl)c4)cc3CC(=O)N([C@@H](C)CO)C[C@@H]2C)cc1Cl	active
CC(C)NC(=O)Nc1ccc2c(c1)CC(=O)N([C@@H](C)CO)C[C@H](C)[C@@H](CN(C)S(=O)(=O)c1ccc(F)cc1)O2	inactive
C[C@H](CO)N1C[C@H](C)[C@H](CN(C)C(=O)NC2CCCCC2)OCCCC[C@H](C)Oc2ccc(NC(=O)c3ccncc3)cc2C1=O	inactive
C[C@@H]1CN([C@H](C)CO)C(=O)Cc2cc(NS(=O)(=O)c3ccc(Cl)cc3)ccc2O[C@H]1CN(C)Cc1ccc(Oc2ccccc2)cc1	active
Cc1cn(-c2cc(NC(=O)c3ccc(C)c(Nc4nccc(-c5cnccn5)n4)c3)cc(C(F)(F)F)c2)cn1	inactive
COc1ccc(S(=O)(=O)Nc2ccc3c(c2)C(=O)N([C@H](C)CO)C[C@@H](C)[C@@H](CN(C)C(=O)NC(C)C)O3)cc1	inactive
COc1ccc(C(=O)Nc2cccc(CN3C(=O)[C@@]4(O[C@@H](CC(=O)N5Cc6ccccc6C[C@H]5CO)[C@H]([Si](C)(C)c5ccc(OC)cc5)[C@H]4C)c4ccccc43)c2)cc1	active
CC(C)C[C@@H]1NC(=O)[C@@H]2C[C@H](C(=O)NCCCCCNC(=O)CS)[C@H](c3cccc(OCCO)c3)N2C1=O	inactive
C[C@H](CO)N1C[C@H](C)[C@@H](CN(C)Cc2ccc(C(F)(F)F)cc2)OCCCC[C@H](C)Oc2ccc(NC(=O)Cc3ccccc3)cc2C1=O	active
C[C@H]1CCCCO[C@H](CN(C)CC2CCCCC2)[C@@H](C)CN([C@@H](C)CO)C(=O)c2cc(NS(=O)(=O)c3ccc(F)cc3)ccc2O1	active
C[C@@H]1CN([C@@H](C)CO)C(=O)c2cc(NC(=O)Nc3ccc(C(F)(F)F)cc3)ccc2O[C@H]1CN(C)CC1CCCCC1	active
C[C@@H]1CN([C@H](C)CO)C(=O)c2cc(NS(=O)(=O)c3ccccc3)ccc2O[C@@H](C)CCCCO[C@@H]1CN(C)Cc1ccc(Cl)c(Cl)c1	active
Nc1nc(Cl)nc2c1ncn2[C@H]1C[C@@H](O)[C@@H](CO)O1	inactive

SMILES	cytotoxicity call
C[C@@H]1CCCCO[C@H](CN(C)C(=O)c2ccccc2)[C@@H](C)CN([C@@H](C)CO)C(=O)c2cc(NC(=O)Cc3ccccc3)ccc2O1	inactive
C[C@@H]1CCCCO[C@H](CN(C)C(=O)NC2CCCCC2)[C@@H](C)CN([C@@H](C)CO)C(=O)c2cc(NS(=O)(=O)c3ccccc3)ccc2O1	inactive
C[C@@H]1CN([C@@H](C)CO)C(=O)c2cc(NC(=O)Nc3ccc(C(F)(F)F)cc3)ccc2O[C@@H]1CN(C)Cc1ccc(C(=O)Nc2ccccc2N)cc1	active
Cc1noc(C)c1NC(=O)Nc1ccc2c(c1)C(=O)N([C@H](C)CO)C[C@H](C)[C@@H](CN(C)C(=O)Nc1cccc3ccccc13)OCCCC[C@H](C)O2	inactive
C[C@@H]1CCCCO[C@@H](CN(C)C(=O)Nc2cccc3ccccc23)[C@@H](C)CN([C@@H](C)CO)C(=O)c2cc(NC(=O)C3CCCCC3)ccc2O1	inactive
COc1ccc(CN(C)C[C@H]2OCCCC[C@@H](C)Oc3ccc(NS(=O)(=O)c4c(C)noc4C)cc3C(=O)N([C@H](C)CO)C[C@@H]2C)cc1	inactive
CO[C@H]1CN(C)C(=O)c2cc(NS(=O)(=O)CC(F)(F)F)ccc2OC[C@@H](C)N(C(=O)c2ccc3c(c2)OCO3)C[C@H]1C	inactive
O=C(C[C@@H]1CC=CCC[C@H](Cc2ccc(F)cc2)C(=O)OC[C@H](Cc2c[nH]c3ccccc23)NC1=O)N[C@@H](CO)Cc1ccccc1	inactive
CCN(CCCc1ccccc1)CCCc1ccccc1.O=C(O)CC(O)(CC(=O)O)C(=O)O	inactive
C[C@@H]1CN([C@@H](C)CO)C(=O)c2cc(NC(=O)c3ccccc3)ccc2O[C@@H](C)CCCCO[C@@H]1CN(C)C(=O)Nc1ccc(C(F)(F)F)cc1	active
COc1ccc(NC(=O)N(C)C[C@@H]2Oc3c(NC(=O)CCCCCC(=O)Nc4ccccc4N)cccc3C(=O)N([C@@H](C)CO)C[C@H]2C)cc1	inactive
CC(C)NCC(O)COc1ccc(COCCOC(C)C)cc1.O=C(O)C=CC(=O)O (stereo not given)	inactive
C[C@@H]1CN([C@H](C)CO)C(=O)c2cc(NS(=O)(=O)c3cn(C)cn3)ccc2O[C@@H](C)CCCCO[C@@H]1CN(C)S(=O)(=O)c1ccccc1	inactive
C[C@H]1CN([C@@H](C)CO)C(=O)c2cc(NS(=O)(=O)c3ccc(Cl)cc3)ccc2O[C@H]1CN(C)Cc1ccc(-c2ccccc2)cc1	inactive
C[C@@H]1CN([C@@H](C)CO)C(=O)c2cc(NC(=O)Nc3ccc(C(F)(F)F)cc3)ccc2O[C@@H](C)CCCCO[C@H]1CN(C)C(=O)c1ccccc1	inactive
C[C@H]1CN([C@@H](C)CO)S(=O)(=O)c2ccc(Br)cc2O[C@H]1CN(C)C(=O)Cc1ccncc1	inactive
Cc1noc(C)c1S(=O)(=O)N(C)C[C@H]1Oc2c(NC(=O)c3cnccn3)cccc2C(=O)N([C@H](C)CO)C[C@H]1C	inactive
COc1ccc(NC(=O)Nc2ccc3c(c2)C(=O)N([C@@H](C)CO)C[C@H](C)[C@@H](CN(C)C(=O)Nc2ccccc2)OCCCC[C@H](C)O3)cc1	inactive
C[C@@H]1CN([C@@H](C)CO)C(=O)c2cc(NC(=O)Nc3ccc(F)cc3)ccc2O[C@@H]1CN(C)Cc1ccc(C(=O)Nc2ccccc2N)cc1	inactive
C[C@@H]1CN([C@H](C)CO)C(=O)c2cc(NC(=O)Nc3ccc(F)cc3)ccc2O[C@@H](C)CCCCO[C@H]1CN(C)Cc1ccncc1	inactive
C[C@@H]1CN([C@@H](C)CO)C(=O)c2cccc(NC(=O)c3ccncc3)c2O[C@H]1CN(C)S(=O)(=O)c1cn(C)cn1	active
C[C@H]1CCCCO[C@H](CN(C)Cc2ccc(Cl)c(Cl)c2)[C@@H](C)CN([C@@H](C)CO)C(=O)c2cc(NS(=O)(=O)c3ccccc3)ccc2O1	active

Source: the antibiotic and cytotoxicity screens of Wong et al. (2023)
